Hits are enriched below; roughly 3.1% of the tested compounds scored in any of these assays.
dFosB act – activators of mouse delta FosB homodimer; purified delta FosB, TAMRA-CDK5 oligo fluorescence polarization; percent of positive-control signal above neutral wells; actives 0.99% (n = 340,000); P13346; activation, % at 25 µM;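 active = mean activation above about 17%, with every replicate also reaching it, limit read from the data, passing the limit was not always enough; inconclusive = only one of the two conditions met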
GSIS activator – GLuc luminescence reporter in INS-1E cells, primary screen for activators of glucose-dependent secretion of insulin. INS-1E GLuc reporter insulin secretion, 2-3 h. activation, % at 16.6 µM. actives 0.61% (n = 370,000). AID 743287;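 active = lowest replicate activation of at least 40%, so every replicate reaches that level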;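 also: 0% = median of neutral control wells and 100% = median of IBMX positive control wells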
DENV2 CPE rescue – inhibitors of DENV2 cytopathic effect; DENV2-infected cells, cytopathic effect rescue, plate reader; CPE inhibition, % at 9.99 µM; actives 1.7% (n = 350,000); AID 651640; in the data active = CPE inhibition above about 20%, passing the limit was not always enough; inconclusive = no clear call, values can overlap the other calls; tested in BHK-21 cells;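 also: 0% = median of neutral control wells and 100% = median of positive control wells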
RAD54 branch – inhibitors of human RAD54 branch migration; actives 0.14% (n = 360,000); Q92698; RAD54 Holliday junction branch migration, FAM/BHQ fluorescence; inhibition, % at 10.4 µM;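 active = mean normalized replicate activity at least 40 and at least half of replicates scoring 40 or more; inconclusive = only one of the two criteria met; inactive = mean below 40 and under half of replicates reaching 40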;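 also: 0% = median of neutral control wells and 100% = median of positive control wells; inhibitors cause a drop in the FAM fluorescence signal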
MLL AF4-AF9 inh – MLL-AF4/AF9 protein interaction inhibition | AlphaScreen, biotin-AF4 peptide binding to FLAG-AF9 | P42568 | actives 0.47% (n = 350,000) | inhibition, % at 10 µM | AID 651704;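 active = every replicate reaching a set inhibition limit, whatever the replicate mean, cut at about 25% in these data; inconclusive = mean inhibition reaches that limit but some replicates miss it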;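 also: 0% = plate neutral control median and 100% = total signal loss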
RAD52 inh – RAD52 (human) annealing inhibition | AID 651710 | recombinant RAD52 DNA annealing, FRET fluorescence | P43351 | actives 0.46% (n = 360,000) | inhibition, % at 18.7 µM;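 active = every replicate showing at least 50% inhibition; inconclusive = mean inhibition at least 50% but not in every replicate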
Target sequence (P43351 whole entry, looked up): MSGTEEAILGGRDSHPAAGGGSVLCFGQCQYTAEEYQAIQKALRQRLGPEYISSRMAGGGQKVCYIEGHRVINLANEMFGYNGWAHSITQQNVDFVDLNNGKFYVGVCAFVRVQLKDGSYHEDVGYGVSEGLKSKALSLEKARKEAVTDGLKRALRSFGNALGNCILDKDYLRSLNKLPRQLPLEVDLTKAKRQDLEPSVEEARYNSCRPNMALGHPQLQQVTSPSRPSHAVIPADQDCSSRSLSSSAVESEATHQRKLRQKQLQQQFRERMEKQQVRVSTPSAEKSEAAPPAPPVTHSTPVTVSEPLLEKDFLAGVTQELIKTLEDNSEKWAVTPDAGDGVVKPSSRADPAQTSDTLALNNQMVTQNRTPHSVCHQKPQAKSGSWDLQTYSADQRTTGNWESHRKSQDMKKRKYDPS
Starred values were filed as active, the others as inactive; ? = inconclusive; . = no result shown.

SMILES	dFosB act	GSIS activator	DENV2 CPE rescue	RAD54 branch	MLL AF4-AF9 inh	RAD52 inh
C[C@H]1CN([C@@H](C)CO)C(=O)c2cc(NC(=O)Nc3ccc(C(F)(F)F)cc3)ccc2O[C@H]1CN(C)Cc1ccccc1	.	-13	0	0	2	-29
COc1ccccc1CN1C[C@@H](C)[C@H](OC)CN(C)C(=O)c2cc(NC(=O)Nc3ccccc3OC)ccc2OC[C@H]1C	.	-16	-1	6	5	52*
CC(C)(C)c1ccc(C#C[C@@H]2C=C[C@@H](O)[C@@H](CO)O2)cc1	.	.	1	.	-8	-4
COCCNC(=O)C[C@@H]1CC[C@H](NC(=O)NC2CCCC2)[C@@H](CO)O1	.	14	22*	-1	-3	8
CC1(C(=O)NCc2cccc(C(F)(F)F)c2)CCN1Cc1cc2ccccc2o1 (stereo not drawn)	.	.	56*	-1	2	-12
C[C@H](CO)N1C[C@H](C)[C@@H](CN(C)C(=O)CN2CCOCC2)Oc2ncc(C#CCN(C)C)cc2C1=O	.	-15	0	0	-4	5
CN(C)CC(=O)N1CCCCN2[C@H](CO)[C@H](c3ccc(-c4cccnc4)cc3)[C@@H]2C1	.	5	22*	9	-4	1
C[C@@H]1CCCCO[C@@H](CN(C)C(=O)C2CCCCC2)[C@@H](C)CN([C@H](C)CO)C(=O)c2cc(NC(=O)Nc3cccc4ccccc34)ccc2O1	.	4	22*	5	-7	10
COCCNC(=O)C[C@H]1CC[C@@H]2[C@H](COC[C@@H](O)CN2S(=O)(=O)c2ccccc2C)O1	.	1	-3	1	-2	28
C=CCn1c(SCC(=O)c2c(N)n(C)c(=O)n(C)c2=O)nc2sc(C)c(C)c2c1=O	?	309*	.	-1	.	.
CCN(CC)C1CCN(Cc2c(C(=O)N3CCCCCCC3)nc3ccc(Cl)cn23)C1 (stereo not drawn)	-12	-4	35*	-2	1	-30
C[C@@H]1CN([C@H](C)CO)C(=O)c2cc(NC(=O)Nc3ccccc3)ccc2O[C@@H](C)CCCCO[C@@H]1CN(C)Cc1ccc2c(c1)OCO2	.	-31	-2	-6	7	41
C[C@H](NC(=O)C[C@H]1C=C[C@H](NC(=O)Cc2ccccn2)[C@H](CO)O1)c1ccccc1	.	10	19	-3	2	-14
C[C@@H]1CCCCO[C@H](CN(C)C(=O)Nc2ccc(C(F)(F)F)cc2)[C@@H](C)CN([C@@H](C)CO)C(=O)c2cc(NC(=O)Nc3ccccc3)ccc2O1	.	-2	1	-5	-2	13
c1cncc(-c2ccc3[nH]ccc3c2)c1	-1	11	-3	2	-10	-19
C[C@H](CO)N1C[C@H](C)[C@@H](CN(C)Cc2ccc(-c3ccccc3)cc2)Oc2ccc(N(C)C)cc2CC1=O	.	-11	18	-21	59*	2
COc1ccc(C(CC(=O)N2CCCCC2)c2c(OC)cc(OC)c3c(-c4ccccc4)cc(=O)oc23)cc1 (stereo not drawn)	-26	-12	71*	-4	3	-13
C[C@H]1CN([C@@H](C)CO)C(=O)Cc2cc(N(C)C)ccc2O[C@H]1CN(C)Cc1ccc(C(F)(F)F)cc1	.	-32	?	9	.	.
CCc1ccc(Nc2n[n+](-c3ccccc3)c(-c3ccc(C(=O)O)cc3)s2)cc1	1	-3	23*	0	-1	-10
CCOC(=O)N1CCN(S(=O)(=O)c2ccc(C(=O)N(CCCN(C)C)c3nc4ccc(Cl)cc4s3)cc2)CC1	10	-68	-2	5	4	16
C[C@@H]1CCCCO[C@@H](CN(C)S(=O)(=O)c2cccs2)[C@@H](C)CN([C@H](C)CO)C(=O)c2cc(NC(=O)Nc3ccccc3)ccc2O1	.	45	0	-3	-4	-13
Cc1cc2oc(=O)cc(CN3CCOCC3)c2cc1Cl	-5	14	-3	-1	4	-4
CN(C)C(=O)C[C@@H]1C[C@@H]2c3cc(NC(=O)NC4CCCC4)ccc3O[C@@H]2[C@H](CO)O1	.	14	2	3	-1	-3
O=C(Cc1ccncc1)NCC[C@@H]1CC[C@@H](NC(=O)Nc2cccc(F)c2)[C@@H](CO)O1	.	-4	23*	-2	1	-34
C[C@@H]1CN([C@H](C)CO)C(=O)c2cc(NS(=O)(=O)c3ccc(F)cc3)ccc2O[C@H]1CN(C)Cc1ccc(-c2ccccc2)cc1	.	4	30*	3	1	5
COC(=O)CN(c1ccc(OC)cc1)S(=O)(=O)c1ccc(OC)c(OC)c1	-5	.	.	6	.	.
Cc1ccc(C(=O)NCCCn2ccnc2)cc1[N+](=O)[O-]	5	.	.	1	.	.
O=C(Cc1cccs1)NCCc1ccc(F)cc1	1	0	-2	-10	-5	-13
CCSc1ccc(C(=O)Nc2cccc(C)n2)cc1[N+](=O)[O-]	7	59*	.	.	.	.

Compound activity deposited in PubChem by Broad Institute.
